Source: PubChem BioAssay (several laboratories)
An excerpt weighted towards active compounds, which were near 3% of everything screened.
MITF TRPM1 inh: inhibitors of MITF-driven TRPM1 promoter in melanoma cells | SK-MEL-5 TRPM1 promoter luciferase, 24 h | inhibition, % at 12.5 µM | hit rate 0.83% among 330,000 | AID 488899;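 active = mean inhibition across replicates of 60% or more, whatever share of single replicates reaches that level; inconclusive = some that reach 60%, reason not given; inactive = mean inhibition across replicates below 60%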
MITF act: MITF TRPM1 promoter activation in melanoma cells. SK-MEL-5 TRPM1-promoter luciferase, 24 h; % of positive control, neutral wells = 0. activation, % at 12.5 µM. hit rate 0.75% among 300,000;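 active = mean activation of at least 80% with every replicate also reaching 80%; inconclusive = mean reaches 80% but some replicate falls short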;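 also: 0% = neutral control wells and 100% = parthenolide positive control wells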
LGR2 antag: Drosophila LGR2 receptor signaling inhibition; HEK293 LGR2, CRE-luciferase, bursicon-stimulated, 4 h; inhibition, % at 9.99 µM; hit rate 0.35% among 380,000;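 active = drop in luminescence signal, shown as inhibition above about 50% in the replicate tests, limit read from the data, passing the limit was not always enough; inconclusive = probably only some replicates passing the limit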;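 also: agonist challenge used bursicon conditioned medium at about half maximal strength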
TWEAK-Fn14 inh: TWEAK-Fn14 signaling inhibition. TWEAK-stimulated Fn14 reporter cells, luciferase luminescence, 8 h. inhibition, % at 10 µM. hit rate 2% among 360,000; in the data active = inhibition above about 50%
LMP1 NFkB inh: inhibitors of Epstein-Barr LMP1-induced NF-kappaB reporter | inhibition, % at 12.5 µM | hit rate 0.69% among 350,000 | LMP1-induced NF-kappaB luciferase reporter cells, luminescence; in the data active = inhibition above about 41%; inconclusive = no clear call, values can overlap the other calls;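 also: 0% = neutral control wells and 100% = reference inhibitor control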
TROY NFkB inh: inhibitors of TROY-dependent NF-kB signaling; Q293 LMP1-TROYcd NF-kB luciferase reporter, 4 h; inhibition, % at 10 µM; hit rate 0.98% among 360,000;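 active = compounds whose plate-normalised and pattern-corrected inhibition of the luciferase reporter signal at the single screening dose is 50% or more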
* marks the source's active call; other numbers are inactive results.

Results for COc1ccc(S(=O)(=O)N(C)C[C@@H]2OCCCC[C@@H](C)Oc3ccc(NC(=O)CCC(F)(F)F)cc3C(=O)N([C@H](C)CO)C[C@H]2C)cc1 ?
LGR2 antag: -8

Results for COc1ccc(Nc2nc(OC)nc(OC)n2)cc1 ?
MITF TRPM1 inh: -21; MITF act: 17; LGR2 antag: -14; TWEAK-Fn14 inh: -6; LMP1 NFkB inh: -13; TROY NFkB inh: -3

What do the screens show for `Cc1ccc2c(COC(=O)c3ccccc3F)cc(=O)oc2c1`?
MITF TRPM1 inh: -23; MITF act: 20; LGR2 antag: -90; TWEAK-Fn14 inh: 63*; LMP1 NFkB inh: -17; TROY NFkB inh: 24

What do the screens show for `CCCN1C[C@H](C)[C@@H](OC)CN(C)C(=O)c2ccc(NC(=O)CC)cc2OC[C@H]1C`?
LGR2 antag: -2

What do the screens show for `O=C(Nc1cccc(F)c1)C1CCN(C(=O)N2CCOc3ccccc32)CC1`?
MITF TRPM1 inh: -7; MITF act: 5; LGR2 antag: -5; TWEAK-Fn14 inh: 9; LMP1 NFkB inh: 84*; TROY NFkB inh: 13

Results for c1ccc(CNc2nc(Oc3ccncc3)c3sccc3n2)cc1 ?
LGR2 antag: -21; TWEAK-Fn14 inh: 99*; TROY NFkB inh: -10

How did CO[C@@H]1CN(C)C(=O)c2cc(NS(C)(=O)=O)ccc2OC[C@@H](C)N(Cc2cccnc2)C[C@@H]1C do in these assays?
LGR2 antag: -3

Results for C[C@@H]1CN([C@@H](C)CO)C(=O)Cc2cc(NC(=O)CCC(F)(F)F)ccc2O[C@H]1CN(C)Cc1ccc(C(F)(F)F)cc1 ?
LGR2 antag: 19

Results for CCN(CC)c1ccc(/C=N/NC(=O)c2ccc(Br)o2)cc1 ?
MITF TRPM1 inh: -125; MITF act: 116*; LGR2 antag: -89; TWEAK-Fn14 inh: -9; LMP1 NFkB inh: -29; TROY NFkB inh: -30

What do the screens show for `C[C@H](CO)N1C[C@H](C)[C@@H](CN(C)C(=O)c2cnccn2)Oc2ncc(C#CCC3CCCC3)cc2C1=O`?
LGR2 antag: 2

How did O=C(Nc1ccc(N2CCOCC2)c(S(=O)(=O)Nc2ccccc2Cl)c1)c1ccc(F)cc1 do in these assays?
MITF TRPM1 inh: 2; MITF act: 0; LGR2 antag: inconclusive; TWEAK-Fn14 inh: -9; LMP1 NFkB inh: 4; TROY NFkB inh: 9

What do the screens show for `COc1ccc2oc(C(=O)Nc3ccc(S(=O)(=O)N(C)C4CCN(C)CC4)cc3)c(C)c2c1`?
MITF TRPM1 inh: 85*; MITF act: -84; LGR2 antag: 8; TWEAK-Fn14 inh: -29; LMP1 NFkB inh: -48; TROY NFkB inh: -6

What do the screens show for `COc1cccc2c1C(=O)c1c(O)c3c(c(O)c1C2=O)C[C@@](O)(C(=O)CO)C[C@@H]3OC1CC(N)C(O)C(C)O1` (stereo partly specified)?
MITF TRPM1 inh: 60; TWEAK-Fn14 inh: 76*; LMP1 NFkB inh: 62*; TROY NFkB inh: -18

Results for Cc1ccc(-c2nc3cc(N)ccc3o2)cc1 ?
MITF TRPM1 inh: 16; MITF act: -13; TWEAK-Fn14 inh: 70*; LMP1 NFkB inh: 6; TROY NFkB inh: -12

How did Cc1nc2sc(-c3ccccc3)cc2c(=O)n1/N=C/N(C)C do in these assays?
MITF TRPM1 inh: -23; MITF act: 27; LGR2 antag: -20; TWEAK-Fn14 inh: -12; LMP1 NFkB inh: -3; TROY NFkB inh: -75

What do the screens show for `O=C(O)c1ccc(-n2cccc2/C=C2/NC(=O)N(c3cccc(Cl)c3)C2=O)cc1`?
MITF TRPM1 inh: 4; MITF act: -2; TWEAK-Fn14 inh: 10; LMP1 NFkB inh: 0; TROY NFkB inh: -11

What do the screens show for `CCCC(=O)Nc1ccc2c(c1)OC[C@H](C)N(C(=O)CC)C[C@@H](C)[C@H](OC)CN(C)C2=O`?
LGR2 antag: -2

Results for COc1cc(C)c(/C=C(\C#N)C(=O)Nc2cccc(C)c2)cc1C(C)C ?
MITF TRPM1 inh: -2; MITF act: 4; LGR2 antag: -14; TWEAK-Fn14 inh: 86*; LMP1 NFkB inh: 4; TROY NFkB inh: 84*

What do the screens show for `O=[N+]([O-])c1cc(S(=O)(=O)NCCN2CCOCC2)ccc1Sc1nnnn1-c1ccccc1`?
MITF TRPM1 inh: 79*; MITF act: -78; TWEAK-Fn14 inh: 89*; LMP1 NFkB inh: -11; TROY NFkB inh: 22

What do the screens show for `COc1cccc(C(=O)Nc2ccc3c(c2)OC[C@@H](C)N(C(C)=O)C[C@@H](C)[C@H](OC)CN(C)C3=O)c1`?
LGR2 antag: -2

Results for COc1ccc(Nc2ncc(C(=O)N3CCN(Cc4ccccc4)CC3)c3ccccc23)cc1 ?
MITF TRPM1 inh: 20; TWEAK-Fn14 inh: 96*; LMP1 NFkB inh: 7; TROY NFkB inh: 21

Results for Cc1ccc(-c2cc3nc4c(c(=O)n3[nH]2)CCCC4)cc1 ?
MITF TRPM1 inh: -21; MITF act: 21; TWEAK-Fn14 inh: 62*; LMP1 NFkB inh: 11; TROY NFkB inh: -10

What do the screens show for `Cc1nc2ccc(NC(=O)Cc3c(F)cccc3Cl)cc2s1`?
MITF TRPM1 inh: -108; MITF act: 108*; LGR2 antag: -50; TWEAK-Fn14 inh: -20; LMP1 NFkB inh: -29; TROY NFkB inh: -38

Results for CC=Cc1ccc2n(c1=O)C[C@H]1[C@H](CO)[C@@H](C(=O)NCc3ccccn3)N(CCC)[C@@H]21 (mixture of isomers) ?
LGR2 antag: -2

Results for CC1CCC(NC(=O)CCNC(=O)c2ccc(Br)cc2)CC1 (stereo unspecified) ?
MITF TRPM1 inh: -80; MITF act: 82*; LGR2 antag: -30; TWEAK-Fn14 inh: -20; LMP1 NFkB inh: -11; TROY NFkB inh: -69

How did COc1cc(NC(=S)NCCC(c2ccccc2)c2ccccc2)c(OC)cc1Cl do in these assays?
MITF TRPM1 inh: -11; MITF act: 6; LGR2 antag: -10; TWEAK-Fn14 inh: 30; LMP1 NFkB inh: -7; TROY NFkB inh: 53*

What do the screens show for `O=C(Nc1cccc(NC(=O)c2ccc([N+](=O)[O-])o2)c1)c1ccco1`?
MITF TRPM1 inh: 64*; MITF act: -64; LGR2 antag: 6; TWEAK-Fn14 inh: 23; LMP1 NFkB inh: -21; TROY NFkB inh: 7

How did C[C@@H](O)C#Cc1ccc([C@H]2[C@@H](CO)N3CCCCN(C(=O)c4ccc(F)cc4)C[C@@H]23)cc1 do in these assays?
LGR2 antag: 21

How did CCc1ccc(C(=O)Cn2ncc(Cl)c(Cl)c2=O)cc1 do in these assays?
MITF TRPM1 inh: 57; MITF act: -57; TWEAK-Fn14 inh: 79*; LMP1 NFkB inh: -98; TROY NFkB inh: 11

What do the screens show for `CO[C@@H]1CN(C)C(=O)c2cc(NC(=O)c3cc(C)on3)ccc2OC[C@@H](C)N(CC2CC2)C[C@H]1C`?
LGR2 antag: 10

How did Cc1cccc2cc(C#N)c(SCC(=O)N3CC(=O)Nc4ccccc43)nc12 do in these assays?
MITF TRPM1 inh: 65*; MITF act: -64; TWEAK-Fn14 inh: 10; LMP1 NFkB inh: -49; TROY NFkB inh: 35
